These results are taken from PubChem BioAssay AID588342 (National Center for Advancing Translational Sciences (NCATS), 2011).

Each structure is given as a SMILES string. Hit rate of the full screen: of about 360,000 compounds, about 25,000 (6.9%) were called active. Inconclusive results (about 9%) are left out. Calls follow the shape of the dose curve; as a rule, active = well fitted inhibition curve with a large enough effect; inconclusive = small, poorly fitted or top-dose-only effect; inactive = flat fitted curve, though single readings scatter. The entries come from a sample that favours actives as a whole. Where a call stands in place of a potency, no number is given.
Potency is read from the fitted curve at half-maximal effect.

For the assay, the target named is Luciferin 4-monooxygenase (Photinus pyralis) (UniProt P08659). Kind of assay: qHTS profiling assay for firefly luciferase inhibitor/activator using purifed enzyme and Km concentrations of substrates (counterscreen for miR-21 project). Also: nearly all actives have a fitted effect of over 55% in size. The conditions noted are these: purified FLuc, luminescence inhibition; series mostly up to 57.5 µM. In a few lines: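 Purified P. pyralis luciferase (10nM final) with 10uM D-luciferin and 10uM ATP (Km levels) in 50mM Tris acetate pH 7.5, 10mM Mg acetate, 0.01% Tween-20, 0.05% BSA; qHTS 6-point titration, ~60 µM downward; luminescence read.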
Luciferin 4-monooxygenase (Photinus pyralis), sequence (P08659 whole entry, looked up): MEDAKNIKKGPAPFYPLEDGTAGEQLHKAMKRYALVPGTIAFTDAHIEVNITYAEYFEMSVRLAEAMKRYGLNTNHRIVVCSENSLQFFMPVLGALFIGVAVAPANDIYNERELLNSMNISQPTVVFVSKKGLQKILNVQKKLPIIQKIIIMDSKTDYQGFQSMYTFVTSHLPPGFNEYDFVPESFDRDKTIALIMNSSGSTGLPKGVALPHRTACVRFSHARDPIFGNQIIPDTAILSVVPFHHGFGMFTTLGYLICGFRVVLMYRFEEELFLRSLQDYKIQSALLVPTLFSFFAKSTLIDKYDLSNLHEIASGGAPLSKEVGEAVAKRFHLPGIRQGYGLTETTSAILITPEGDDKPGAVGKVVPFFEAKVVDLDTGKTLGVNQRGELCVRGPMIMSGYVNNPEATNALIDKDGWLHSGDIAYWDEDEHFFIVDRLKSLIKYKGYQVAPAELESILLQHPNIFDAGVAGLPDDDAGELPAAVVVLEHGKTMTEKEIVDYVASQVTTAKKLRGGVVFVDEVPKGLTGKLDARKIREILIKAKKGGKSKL
In general terms: Quantitative high-throughput screening tests each substance at several concentrations.
Take `CC1(C)O[C@@H]2[C@H](O1)[C@@H](COS(=O)(=O)O)O[C@H]2n1cnc2c(=O)[nH]cnc21`: the Potency entry was “inactive”.

Regarding `COc1ccc(S(=O)(=O)NC(C)c2ccccc2)cc1C(=O)N1CCCCC1` (stereo unspecified), the Potency is 1.69 µM (active). For `CNS(=O)(=O)c1cccc(C(=O)OCCCC(=O)c2ccccc2)c1`, the Potency result is “inactive”. Then `COc1ccccc1-c1nc(C(F)(F)F)c(OC)o1`, with “inactive”; and `Cc1cccc(N2CCN(C(=O)c3ccc(Nc4nc5ccccc5n5nnnc45)cc3)CC2)c1C`, with “inactive”; and `COc1ccc(Nc2ncc(F)c(N3CCOCC3)n2)cc1`, with 2.39 µM (active). Then `COC(=O)c1cccc(NS(C)(=O)=O)c1`, with “inactive”; and `O=S(=O)(c1ccc(Br)cc1)c1nnn2c1nc(NC1CCCCCC1)c1sccc12`, with “inactive”. As to `O=C(O[C@@H]1[C@H](Cc2ccccc2)NS(=O)(=O)[C@H]2C[C@@H]3C=C[C@]12O3)c1ccccc1Br`, the Potency entry is “inactive”. `c1ccc2c(CSCc3nc4ccccc4[nH]3)cccc2c1`: the Potency was 10.7 µM (active). On to `CCC(=O)Nc1ccc(C(=O)NNC(=O)c2ccc(Cl)cc2)cc1`, for which the Potency result is “inactive”. In the case of `CCc1ccccc1NC(=O)Cc1cn(C)c2ccccc12`, the Potency result is “inactive”. With `COc1ccc(NC(=O)CN2C(=O)COc3ccc(S(=O)(=O)N4CCOCC4)cc32)cc1`, the Potency entry is “inactive”. Turning to `CC(C)(C)c1ccc(C(=O)NCC(c2ccc(Cl)cc2)N2CCOCC2)cc1` (stereo unspecified), the Potency result is “inactive”.

With `CC(C)Oc1ccc(CNC(=O)C2CCN(c3nc4ccccc4n(C)c3=O)CC2)cc1`, the Potency entry was “inactive”. Turning to `Cc1ccn(-c2cccc(-n3ccc(C)n3)n2)n1`, the Potency is 3.38 µM (active). In the case of `CSc1ccccc1OCc1cc(C(=O)N2C[C@H]3CC[C@H]2C3)no1` it was 10.7 µM (active). `COc1ccc(OC)c(-c2csc(-c3c(N)c(C(=O)c4ccccc4)n4ccccc34)n2)c1`: the Potency result is “inactive”. On to `O=C(COC(=O)/C=C/c1ccc2c(c1)OCO2)NC1CCS(=O)(=O)C1` (stereo unspecified), for which the Potency result was “inactive”.

As to `O=C(NCCc1ccc(Cl)cc1)c1ccc2c(c1)N(Cc1ccc(F)cc1)C(=O)CS2`, the Potency entry is “inactive”. Turning to `S=c1[nH]c(-c2cccs2)cn1-c1ccccc1`, the Potency entry is “inactive”.

As for `O=C1CSC(=S)N1c1ccc(O)cc1`, the Potency result is “inactive”. `Cc1ccc(Cc2nc(-c3cccc(C)c3)no2)cc1`: the Potency was 10.7 µM (active). For the compound `Cc1ccc(C)n1-c1nnc(N2CCC(C(=O)NCc3ccc(F)cc3)CC2)s1`, the Potency result is “inactive”. As to `Nc1nc(-c2sc3nc4c(cc3c2N)CCCC4)nc(N2CCOCC2)n1`, the Potency was 0.675 µM (active). In the case of `COc1cccc(N(CC(=O)NC2CCCC2)C(=O)CCCC(=O)Nc2ccccn2)c1` it was “inactive”; in that of `COc1cccc(-n2c(SCC(=O)c3c[nH]c4ccccc34)nc3ccccc3c2=O)c1`, “inactive”. Then `Cc1cc(C(=O)N/N=C/c2ccc(O)c([N+](=O)[O-])c2)c(C)n1-c1ccc(F)cc1`, with 2.39 µM (active); and `Cc1cc(C)c(NC(=O)c2cc3sc(Cl)cc3n2C)c(C)c1`, with “inactive”; and `O=C1CC(NNc2ccccc2)C(=O)N1c1cccc(Cl)c1` (stereo unspecified), with “inactive”.

Regarding `COC(=O)NNC(=O)C1CCC(C)CC1` (stereo unspecified), the Potency entry is “inactive”.
